Screening results (PubChem)
Rows were chosen to be rich in hits. Some 6.8% of all compounds tested hit in one or more screens of this group.
PTAP TSG101 blk = blocks PTAP/TSG101 interaction to inhibit HIV-1 budding; Fluorescence polarization, FITC-PTAP peptide / Tsg101 binding; Potency, µM (titrated, usually from 115 µM), without a hit: at the top dose activity change, negative = inhibition, most hits filed as inhibitors; 340,000 tested, under 10 active; AID 493005; active = well fitted inhibition curve with a large enough effect in the main read-out, with a control signal flat, not every such curve was filed as active; inconclusive = small, poorly fitted or top-dose-only effect, or effect the other way, or a change in a side signal; inactive = no such curve, though single readings can be large or run the other way; also: % of control where 0% means no effect
Target sequence (Q99816 whole entry, looked up): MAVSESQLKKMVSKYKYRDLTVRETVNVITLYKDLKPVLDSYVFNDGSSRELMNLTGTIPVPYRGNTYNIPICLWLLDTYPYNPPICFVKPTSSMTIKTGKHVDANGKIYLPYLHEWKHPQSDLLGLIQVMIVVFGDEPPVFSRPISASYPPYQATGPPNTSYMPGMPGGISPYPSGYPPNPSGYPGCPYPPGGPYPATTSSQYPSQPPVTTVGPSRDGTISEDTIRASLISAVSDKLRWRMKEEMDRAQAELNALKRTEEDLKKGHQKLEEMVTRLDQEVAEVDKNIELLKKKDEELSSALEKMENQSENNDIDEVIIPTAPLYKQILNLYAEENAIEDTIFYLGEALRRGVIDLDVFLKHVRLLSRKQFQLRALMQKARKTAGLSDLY
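Steps: Tsg101 binding domain dispensed (10 uM final), compounds pinned in DMSO, FITC-labeled PTAP-motif peptide added (50 nM final); after 20 min binding at room temperature, polarization measured.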
MCF10A rerep = inducers of DNA re-replication in MCF 10A breast cells | MCF 10A DNA re-replication, Hoechst nuclear intensity, 48 h | Potency, µM (top dose mostly 46.1 µM), inactives show at the highest dose activity, positive = re-replication, most hits filed as activators | hit rate 2.9% among 350,000; also: % of control where 0% means no effect; nearly all actives have a fitted effect of over 50% in size
KB-3-1 cytotox = KB-3-1 parental cell cytotoxicity | KB-3-1 viability, CellTiter-Glo ATP luminescence, 72 h | hit rate 1.4% among 400,000 | Potency, µM (titrated, usually from 46.1 µM), hits mostly cytotoxic | AID 1347075; also: % is scaled to controls: 0 for no effect and ±100 for the full control effect; nearly all actives have a fitted effect of over 60% in size
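Multi-concentration cytotoxicity screen in KB-3-1 cells grown in DMEM lacking phenol red with 10% FBS. After 72 h at 37 °C with compound, ATP-dependent luminescence was recorded.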
SW480 rerep = inducers of DNA re-replication in SW480 colon cancer cells. hit rate 1.8% among 340,000. SW480 DNA re-replication, Hoechst DNA content imaging, 48 h. Potency, µM (top dose mostly 46.1 µM), inactives show at the highest dose re-replication activation, actives largely listed as activators; also: % of control where 0% means no effect; nearly all actives have a fitted effect of over 55% in size
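Quantitative HTS format with DMSO vehicle controls; 48 hr drug incubation at 37 C, then 40 min Hoechst staining and scanning imager measurement at 405 nm excitation.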
KB-V1 MDR tox = KB-V1 MDR subline cytotoxicity. KB-V1 MDR cells viability, CellTiter-Glo, 72 h. Potency, µM (series often up to 46.1 µM), most hits filed as cytotoxic. hit rate 3.4% among 400,000. AID 1347076; also: % is scaled to controls: 0 for no effect and ±100 for the full control effect; nearly all actives have a fitted effect of over 60% in size
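Potencies derive from concentration-effect curves fitted to normalized luminescence (CellTiter-Glo) of KB-V1 cells treated for 72 h at 37 degrees C in phenol-red-free DMEM containing 10% FBS.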
PINK1 modulator = modulators of PINK1 expression. PINK1 immunofluorescence, high-content cytometry, 24 h. Potency, µM (top dose mostly 76.6 µM), inactives show at the highest dose activation (PINK1 increase), most hits filed as activators. hit rate 0.2% among 410,000; active = well fitted activation curve with a large enough effect; inconclusive = small, poorly fitted or top-dose-only effect; cell line not stated here; also: % of control where 0% means no effect; nearly all actives have a fitted effect of over 65% in size
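PINK1 protein, normally rapidly degraded, was detected by immunofluorescence after 24 hour compound treatment of a stable cell line. Titration data (5 concentrations) came from laser-scanning cytometry, with CCCP-treated wells as controls.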
Starred values were filed as active, the others as inactive; i = inactive; ? = inconclusive; nt = not tested or not shown; [ ] = remark or other dose. Unless noted, calls follow the shape of the dose curve; as a rule, active = well fitted curve in the direction sought with a large enough effect; inconclusive = small, poorly fitted or top-dose-only effect, or another doubt; inactive = no such curve, though single readings can be large; an effect the other way counts as inactive or inconclusive. Potency is read from the fitted curve at half-maximal effect.

SMILES | PTAP TSG101 blk | MCF10A rerep | KB-3-1 cytotox | SW480 rerep | KB-V1 MDR tox | PINK1 modulator
COc1cccc(NC(=O)CSC2=C(C#N)C(c3ccco3)C3=C(CCCC3=O)N2)c1 (stereo not given) | -5.5% | 25.1µM* | ? | 12.6µM* | ? | 5.2%
COc1cc(C2Nc3ccccc3C(=O)N2Cc2ccccc2)ccc1OCc1ccccc1 (stereo not given) | nt | nt | i | nt | i | 1.8%
CCn1nc(C)c(Br)c1C(=O)Sc1ccccc1Cl | -0.6% | 18.4µM* | i | 22.8% | i | 7.6%
Cc1cc2ccc3ccccc3c2cc1CN(C)C | -0.8% | 1.7% | i | 7.31µM* | i | 3.4%
CCOC(=O)c1ccc(NC2=CC(c3ccc(O)c(OCC)c3)N(c3ccc(C(=O)OCC)cc3)C2=O)cc1 (stereo not given) | nt | nt | i | nt | i | 1.7%
O=[N+]([O-])c1ccc(NC(=S)NCCc2ccccc2)cc1 | 0.9% | ? | ? | ? | ? | ?
COc1cc2c(cc1NC(=O)COc1ccc(Br)cc1C)oc1ccccc12 | nt | nt | i | nt | i | 1.3%
NC(=O)COC(=O)c1ccc(Cl)c(S(=O)(=O)N(Cc2ccccc2)c2ccc(Cl)cc2)c1 | -1.8% | ? | i | 13.2% | i | -2.3%
CCCCCCCCN1C(=O)[C@H](CC(=O)NCC23CC4CC(CC(C4)C2)C3)C[C@@]2(C(=O)OCC)CCCC=C12 | nt | nt | 16.4µM* | nt | i | ?
C=CCn1c(=N)n(CC(=O)c2ccc(Br)s2)c2ccccc21 | -6.0% | -4.0% | 14.6µM* | ? | i | -2.7%
O=C(NCCc1ccc(F)cc1)c1coc(=O)c(Br)c1 | -2.7% | 4.11µM* | ? | 18.5% | i | 5.8%
Cc1ccc(C)c2c(/C=C/c3ccc(N(C)C)cc3)ccnc12 | nt | nt | ? | nt | i | 0.3%
COc1ccc(NC(=O)C2(C)Cc3c(-c4cccc(NC(C)=O)c4)ccnc3O2)cn1 (stereo not given) | nt | nt | 2.06µM* | nt | i | 12.5%
COC(=O)c1cc(NC(=O)CCc2c(C)nc3nc(C)nn3c2C)cc(C(=O)OC)c1 | nt | nt | i | nt | i | 0.5%
O=C(c1ccco1)N1CCN(C(=O)c2ccco2)C1=S | -11.0% | 2.59µM* | 11.6µM* | 5.8µM* | 16.4µM* | -5.9%
COc1cc(NC(=O)COc2ccc(Cl)cc2)ccc1-c1cc2ccccc2oc1=O | 0.8% | 7.31µM* | ? | ? | ? | 9.3%
COCCCNC(=O)CN1C(=O)/C(=C/c2ccccc2)Sc2ccccc21 | 0.3% | -2.0% | i | -12.2% | ? | 2.6%
Cc1cccc(NC(=O)CSc2nc(C)c(CC(=O)c3ccc(Br)cc3)c(C)c2C#N)c1C | 0.0% | 1.03µM* | ? | 4.3% | ? | 7.4%
O=C1C=CC(=O)N1c1ccccc1N1C(=O)C=CC1=O | -13.5% | ? | ? | 2.31µM* | 25.9µM* | -1.4%
CCCCN(CC)C(=O)c1cc2c(=O)n3ccccc3nc2n1C | nt | nt | nt | nt | nt | 2.2%
CCc1ccc(CNC(=O)c2c3c(nc4ccccc24)C(=O)N(C2CCCCC2)C3)cc1 | nt | nt | i | nt | 13µM* | 0.8%
COc1cccc(C(=O)c2sc(Nc3ccc(C)cc3C)c(S(=O)(=O)c3ccccc3)c2N)c1 | nt | nt | i | nt | i | 0.6%
COc1cccc(CNc2ncnc3cc(Cl)ccc23)c1 | -10.7% | ? | i | ? | ? | -1.5%
COc1cc2cnc(-c3ccccc3)c(-c3ccc(C#N)cc3)c2cc1OC | -0.5% | -6.4% | 13µM* | -0.1% | i | -0.9%
CN(Cc1ccccc1)c1ccc(/C=C/c2nc3ccccc3s2)cc1 | nt | nt | 7.31µM* | nt | i | ?
SMILES | PTAP TSG101 blk | MCF10A rerep | KB-3-1 cytotox | SW480 rerep | KB-V1 MDR tox | PINK1 modulator
COc1ccc(C)cc1NC(=O)C(CCSC)NS(=O)(=O)c1ccc2c(c1)oc(=O)n2C (stereo not given) | nt | nt | i | nt | ? | 5.3%
Cc1nc2nncn2c(NCc2ccc(Cl)cc2)c1C | nt | nt | 2.59µM* | nt | i | 1.4%
O=C(Cn1cnc2sc(-c3ccccc3)cc2c1=O)NCc1ccco1 | 2.2% | ? | 18.4µM* | ? | ? | 2.3%
CCc1ccc2ncc(S(=O)(=O)c3ccc(C)c(C)c3)c(N3CCCC3)c2c1 | 0.5% | 23.1µM* | 18.4µM* | 15.5% | ? | ?
CCC(C)NC(=O)c1ccc2nc(-c3ccco3)c(-c3ccco3)nc2c1 (stereo not given) | nt | nt | i | nt | i | 2.6%
CCOc1ccc(NC(=O)Cn2cc(C(=O)c3ccccc3)c(=O)c3cc4c(cc32)OCCO4)cc1 | nt | nt | i | nt | ? | 2.6%
CCCc1ccc(C(=O)CCC(=O)NNC(=O)c2ccncc2)cc1 | -2.8% | 7.4% | 10.3µM* | -7.4% | ? | -1.2%
O=C(NN1C(=O)C2C3C=CC(C3)C2C1=O)c1ccccc1 (stereo not given) | -1.2% | 16.7% | i | -3.9% | i | 1.7%
COc1cccc(NC(=O)Cn2c(=O)n(CCc3ccccc3)c(=O)c3c4c(sc32)CN(C(C)=O)CC4)c1 | nt | nt | i | nt | i | 0.1%
Cc1cc(C)n(-c2cccc(C(=O)NCC3Cc4cccc(-c5cccnc5)c4O3)c2)n1 (stereo not given) | nt | nt | nt | nt | nt | 1.0%
Cc1ccc(C(=O)Nc2cccc(C(=O)O)c2)cc1S(=O)(=O)N1CCOCC1 | 2.3% | -2.8% | i | -7.7% | i | nt
C=CC(=O)Nc1cccc(Oc2cc(Cl)nc3[nH]ccc23)c1 | -10.4% | ? | ? | ? | 18.4µM* | -0.6%
CO/N=C\CC(=O)Nc1ccc(Cl)c(Cl)c1 | 0.2% | 16.4µM* | 7.31µM* | 18.4µM* | ? | 3.4%
Cc1ccc(Nc2nc(N3CCOCC3)nc(N3CCOCC3)n2)cc1 | -9.5% | 8.6% | i | -1.1% | ? | -2.0%[38.3 µM]
CCn1c(COc2ccc(=O)n(-c3ccccc3)n2)nnc1SCc1ccc(OC)cc1 | -8.2% | 1.2% | i | 4.4% | 18.4µM* | -1.9%
CCOc1[nH]c(/N=C/c2ccccc2)c(C#N)c1C#N | nt | nt | ? | nt | i | 0.4%
O=C(NCc1ccccc1Cl)C1CCCN1C(=O)NC1CCCCC1 (stereo not given) | -6.6% | 6.4% | i | 14.8% | i | -0.4%
Cc1sc(NC(=O)c2ccco2)c(C(c2cccnc2)N2CCC(C)CC2)c1C (stereo not given) | -3.2% | ? | 18.4µM* | 3.2% | ? | 14.6%
O=C(CC1C(=O)N(c2ccccc2)C(=O)N1Cc1ccc(F)cc1)Nc1cccc(F)c1 (stereo not given) | nt | nt | nt | nt | nt | 0.6%
COc1ccccc1CN(C)C(=O)c1cccc(S(=O)(=O)N2CCc3ccccc3C2)c1 | -0.2% | 5.3% | i | 13.5% | i | 0.3%
